In the library only some 21% were active in any assay of this set; here they are far more common.
TDP1 cell CPT = DT40-hTDP1 cell growth loss with CPT | chicken DT40 Tdp1-/-;hTDP1 cells + 20 nM CPT, ATP luminescence, 48 h | Potency, µM (highest dose often 46.2 µM), for the others: at the top dose activity change, negative = growth inhibition, hits mostly inhibitors | 420,000 compounds, 12% hits | AID 686979; note: potency is the fitted concentration of half-maximal effect; % is set by controls: 0 for no effect and ±100 for the full control effect; nearly all actives have a fitted effect of over 55% in size
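Cell growth measured by CellTiter-Glo luminescence after a minimum 48 h, 37 C compound exposure with 20 nM CPT in Tdp1-knockout DT40 cells stably expressing hTDP1, seeded 400/well; qHTS titration format.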
D3 ag = agonists of human D3 dopamine receptor | P35462 | D3R DiscoveRx beta-arrestin cells, luminescence, 90 min | max activation, % | AID 652048 | 410,000 compounds, 0.58% hits; in the data active = max activation above about 30%; note: 0% is about no effect
Target sequence (P35462 whole entry, looked up): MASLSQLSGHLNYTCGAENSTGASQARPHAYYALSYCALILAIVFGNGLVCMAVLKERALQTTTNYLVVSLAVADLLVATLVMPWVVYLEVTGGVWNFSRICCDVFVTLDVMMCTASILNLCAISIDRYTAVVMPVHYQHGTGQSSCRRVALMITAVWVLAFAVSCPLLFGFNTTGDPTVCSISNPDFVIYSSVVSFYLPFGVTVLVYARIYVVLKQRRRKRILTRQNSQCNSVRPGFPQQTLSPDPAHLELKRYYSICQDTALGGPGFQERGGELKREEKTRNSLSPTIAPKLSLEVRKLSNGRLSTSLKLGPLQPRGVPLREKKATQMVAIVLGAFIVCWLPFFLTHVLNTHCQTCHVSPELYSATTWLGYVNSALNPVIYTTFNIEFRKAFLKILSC
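Agonist-mode cell screen: cells plated at 1500/well and incubated overnight at 37 °C, then exposed to library compounds for 90 min at 37 °C. Detection reagent was added for 30–60 min at room temperature, and luminescence was read.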
IL-1B inflam inh = inflammasome signaling inhibition, IL-1 beta readout | THP-1 LPS/ATP IL-1B secretion, AlphaLISA, 16 h; active compounds read low | activity change, % at 57.5 µM | 360,000 compounds, 4.7% hits; in the data active = activity change below about -50%; inconclusive = mostly about -30% to -49%; note: % is set by controls: 0 for no effect and ±100 for the full control effect
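Secreted IL-1B measured by AlphaLISA bead assay after 16 h compound exposure of THP-1 cells; compounds (final up to 57.5 uM) added 1 h before LPS (250 ng/mL) and ATP (1.25 mM) stimulation; lower signal means less secretion.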
D3 antag = blocks the human D3 dopamine receptor. P35462. D3R cells, DiscoveRx beta-arrestin luminescence, antagonist mode; active compounds read low. max response, negative = inhibition, %. 360,000 compounds, 2.5% hits. AID 652054; in the data active = max response below about -50%; inconclusive = no clear call, values can overlap the other calls; note: % is set by controls: 0 for no effect and ±100 for the full control effect
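Cells plated overnight at 1500 cells/well, then exposed to library compounds with dopamine controls for 90 minutes at 37 degrees C. DiscoveRx reagent added for 30–60 minutes at room temperature; luminescence read, quantitative HTS format.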
ClpP mod = qHTS Assay for Activators of ClpP. ATP-dependent Clp protease proteolytic subunit (Bacillus subtilis (strain 168)), P80244. purified B. subtilis ClpP, FRET peptide cleavage, 20 min. Potency, µM (highest dose often 57.5 µM), without a hit: top-dose activity change, negative = active. 340,000 compounds, 1.9% hits. AID 651965, 2013; active = well fitted falling curve with a large enough effect; inconclusive = small, poorly fitted or top-dose-only effect; inactive = no such curve, though single readings can be large or run the other way; note: potency is the fitted concentration of half-maximal effect; the source files actives as falling curves though it sought activators and does not explain the sign; nearly all actives have a fitted effect of over 65% in size
Target sequence (P80244 whole entry, looked up): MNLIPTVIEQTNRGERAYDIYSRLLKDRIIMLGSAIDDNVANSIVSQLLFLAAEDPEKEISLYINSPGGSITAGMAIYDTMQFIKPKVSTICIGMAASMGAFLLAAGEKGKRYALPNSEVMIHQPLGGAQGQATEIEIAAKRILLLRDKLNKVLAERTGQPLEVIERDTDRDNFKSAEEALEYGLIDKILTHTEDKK
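ClpP 10 microg/mL final, pH 8 Tris/KCl buffer with BSA, glycerol, Tween-20; compound pinned in; FRET-FV substrate; RT 20 min; Ex320/Em430; ΔFRET vs ADEP 5.8 microM, DMSO, no enzyme.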
DT40 TDP1 no CPT = qHTS for Inhibitors of human tyrosyl-DNA phosphodiesterase 1 (TDP1): qHTS in cells in absence of CPT | 420,000 compounds, 15% hits | DT40 Tdp1-/- hTDP1 cells, no CPT, ATP luminescence, 48 h | Potency, µM (top dose mostly 46.2 µM), for the others: at the highest dose activity change, negative = growth inhibition, hits mostly inhibitors; note: potency is the fitted concentration of half-maximal effect; % is set by controls: 0 for no effect and ±100 for the full control effect; nearly all actives have a fitted effect of over 55% in size
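Readout: luminescence from CellTiter-Glo after 30 min in the dark at RT. Cells: DT40 Tdp1-/- with stable hTDP1, 400/well. Exposure: compounds alone, ≥48 hr, 37 °C.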
* marks the source's active call; other numbers are inactive results; ? = inconclusive; · = no result shown; ! = not active in a repeat; [ ] = another dose, or the depositor's remark. Unless noted, calls come from the whole dose curve; as a rule, active = well fitted inhibition curve with a large enough effect; inconclusive = small, poorly fitted or top-dose-only effect; inactive = flat fitted curve, though single readings scatter.

SMILES	TDP1 cell CPT	D3 ag	IL-1B inflam inh	D3 antag	ClpP mod	DT40 TDP1 no CPT
CCn1c(NN=O)nc2ccccc21	7.31µM*	-10.5	99.6	-20.1	-0.6%	?
Cc1cc(C)cc(OCCOc2cccc(C=C3C(=O)NC(=O)NC3=O)c2)c1	18.4µM*	0.0	14.3	15.0	1.1%	?
CC1(C)N([O-])[N+](=O)C1(C)Br (stereo unspecified)	?	·	·	·	·	-21.4%
CCN(CC)C(=O)/C(Cl)=C(\C)OP(=O)(OC)OC	-3.7%	-13.2	·	·	·	-2.7%
COc1ccc2c(c1)C(c1ccc(N(CCCl)CCCl)cc1)=NCC2	16.4µM*	-14.2	-89.9*	-18.7	·	13µM*
COC(=O)C1=C(c2cccc3c2S(=O)(=O)c2ccccc2-3)C[C@@H]2CC[C@H]1N2C(=O)N1CCc2cc(OC)c(OC)cc2C1	20.6µM*	-1.7	-17.3	0.0	-16.2%	20.6µM*
O=C(N/N=C/c1cccnc1)c1ccc(NC(=O)C(c2ccccc2)c2ccccc2)cc1	7.31µM*	5.8	31.1	12.5	67.3%	11.6µM*
COc1cccc(-n2c(/C=C/c3ccc(O)c(O)c3)nc3ccccc3c2=O)c1	17.5%	22.4	?	23.9	·	?
Cc1ccc2nc(C)n(-c3ccc(F)cc3)c(=O)c2c1	?	-0.3	1.7	-6.7	·	?
CC(CC(C)(C)N1CC1)=NO	2.91µM*	-9.8	-20.2	24.8	2.5%	3.26µM*
O=C(c1ccc2c(=O)n(Cc3ccc4c(c3)OCO4)c(=S)[nH]c2c1)N1CCC2(CC1)OCCO2	23.1µM*	-5.3	8.2	16.0	-0.2%	?
O=C(N/N=C/c1c(O)n(CCc2ccccc2)c(=O)[nH]c1=O)c1ccccc1O	-25.9%	-9.0	29.0	5.3	-23.6%	-19.7%
CCOC(=O)C1(CCc2ccccc2)CCN(CC(O)CO)CC1 (stereo unspecified)	-10.3%	-2.7	-7.2	44.6	-0.4%	-23.3%
Cc1ccc2c(c1)C1CN(C)CCC1N2C(=O)c1ccco1 (stereo unspecified)	-17.5%	-1.2	0.2	-24.8	-2.2%	-8.3%
Cc1ccccc1N1C(=O)NC(=O)/C(=C\c2ccc3c(c2)CCCN3Cc2ccccc2)C1=O	-27.0%	-1.0	-13.4	2.9	6.9%	?
O=C(CSc1ncnc2c1nnn2-c1ccc(F)cc1)NCC1CCCO1 (stereo unspecified)	14.6µM*	3.0	?	-3.3	-1.9%	20.6µM*
O=[N+]([O-])/C=C/c1c(Cl)cccc1Cl	0.461µM*	-8.8	-98.9*	6.7	0.5%	1.3µM*
CCC(=NCc1cc(OC)cc(OC)c1)c1c(O)n(C2CCCCC2)c(=O)[nH]c1=O	?	5.9	-11.8	0.0	-2.2%	?
CC(=O)C1CCC2C3C(N4CC4)CC4=CC(=O)CCC4(C)C3CCC12C (stereo unspecified)	3.66µM*	-5.1	-2.1	13.1	-4.2%	4.61µM*
CCOC(=O)c1c(C=O)c2ccccc2n1Cc1ccccc1F	-11.8%	-6.9	8.0	6.6	-1.0%	?
Clc1ccc2[nH]c3c(c2c1)CCNC3	?	-17.0	0.0	-70.4*	-0.6%	?
O=C(Cc1cc(=O)[nH]c(=O)[nH]1)N1CCN(CCO)CC1	-2.8%	2.9	2.5	-18.3	-0.6%	-0.1%
CC1CN(c2ccccn2)C(C)CN1C(=O)C(O)(c1ccccc1)c1ccccc1 (stereo unspecified)	29.1µM*	-19.6	4.3	-8.8	·	23.1µM*
COc1ccc(-n2nnnc2C(CCc2ccccc2)N2CCC(n3c(=O)[nH]c4ccccc43)CC2)cc1 (stereo unspecified)	?	19.2	·	94.1	-0.5%	23.1µM*
CCc1ccc(OCC(=O)Nc2cc3oc4ccccc4c3cc2OC)cc1	?	1.3	·	·	-11.5%	?
SMILES	TDP1 cell CPT	D3 ag	IL-1B inflam inh	D3 antag	ClpP mod	DT40 TDP1 no CPT
O=C(Nc1ccc(Br)cc1)c1ccc(F)c(S(=O)(=O)N2CCCc3ccccc32)c1	11.6µM*	5.7	·	·	-29.5%	8.2µM*
Nc1c(C(=O)Nc2cccc(Br)c2)sc2nc3c(cc12)N1CCC3CC1	·	1.0	·	·	4.3%	·
CCCc1cc(=O)oc2cc(OCC(=O)N3CCC(C(=O)O)(c4ccccc4)CC3)ccc12	-4.0%	-0.6	15.7	?	4.7%	2.4%
Cc1cc(/C=C/c2cccc3sc(C)[n+](CCCCI)c23)ccc1N(CCCl)CCCl	2µM*	·	·	·	2.2%	1.58µM*
CC1=NCCc2c1[nH]c1cc(O)ccc21	?	-15.2	5.9	-11.3	5.6%	26.6µM*!
Cc1cccc(C(O)(C(=O)O)c2ccccc2)c1 (stereo unspecified)	-2.7%	-4.5	21.0	-12.6	0.3%	-0.3%
C=CCn1c(O)c(Cc2ccc(OCC)cc2)c(=O)[nH]c1=O	23.6%	6.1	8.8	-5.1	·	-0.1%
COc1ccc(-n2c(O)c(C=NCc3ccc4c(c3)OCO4)c(=O)[nH]c2=O)cc1	-2.6%	4.0	18.0	6.3	·	-22.8%
Cc1cccc(NC(=O)Cn2cc(C(=O)c3ccccc3)c3ccccc32)c1	?	3.0	·	·	-18.3%	?
COc1ccc(N2C(=O)C(=O)N(c3ccc(OC)cc3)P2(=O)N(CCCl)CCCl)cc1	-24.0%	-1.1	-0.7	-22.1	·	-14.9%
Cc1cc(N(C)C)ccc1N=Nc1ccc(N)cc1	?	11.2	-26.0	?	1.4%	13µM*
O=C(Nc1ccc(Br)cc1)c1cccc(S(=O)(=O)N2CCc3ccccc32)c1	23.1µM*	-15.4	·	·	-10.5%	16.4µM*
C=CCn1c(O)c(/C=C2/C=CC=N2)c(=O)[nH]c1=O	?	-1.5	14.9	-22.1	-0.7%	?
CCCCCCC(=O)N/N=C/c1c(O)n(CCc2ccccc2)c(=O)[nH]c1=O	?	-5.4	8.8	-12.6	·	18.4µM*
CC(C)(C)c1csc(NC(=O)Nc2ccccc2)n1	-25.4%	-9.2	-94.3*	-1.8	·	?
COc1cc2[nH]c(=O)n(-c3cccc(Cl)c3)c(=O)c2cc1OC	-5.5%	3.4	-1.6	?	28.2µM*	-7.8%
